The values below come from PubChem BioAssay.

The viability is a read-out of living cells in per cent, often relative to untreated cells. As a reminder, the inhibition is the drop in the measured response relative to a control, in per cent.

Assay [1] is described as follows: reducers of endogenous Her2 protein level, primary screen, SKBR3 breast tumor cells, AlphaScreen, ATP viability (AID 461;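 active = Her2 level under about 52% in both replicate screens, with viability over 70% of control, limit read from the data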;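 as to Her2 level: lower value means less Her2 protein in the cells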;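 as to viability: percent of carrier control wells set as 100% viability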). The note with it: 18-24 h, measured here: SKBR3 viability, ATP luminescence, at 10 µM. A general note: Bead proximity is the source of the signal in Alpha formats.
In assay [2] the target is Receptor tyrosine-protein kinase erbB-2 (Homo sapiens) (UniProt P04626). Described as above. The note with it: 18-24 h, at 10 µM, stronger effect = lower value.
A short description of assay [3]: SK-BR-3 cell growth inhibitors, pilot screen, 24 h, human (AID 572;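 active = viability at or below 10% of carrier control in both of two separate runs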;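 also: compound exposure lasted between 18 and 24 h rather than exactly 24 h; 100% = carrier-treated control wells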). The note with it: SK-BR-3 viability, CellTiter-Glo luminescence, at 10 µM, stronger effect = lower value.
Assay [4] is described as follows: HUVEC growth inhibition – cell-based, human, primary screen (AID 575;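 active = viability at or below 30% in both replicate assays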;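 also: 100% = median of untreated cell wells with 0.1% DMSO on each plate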). The note with it: HUVEC proliferation, CellTiter-Glo luminescence, 72 h; at 10 µM; stronger effect = lower value.
The nature of assay [5]: growth inhibitors of H69AR lung tumor, primary screen, human, duplicate replicates (AID 580;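 active = viability at or under a set limit in both replicates, limit being median viability minus 3 SD, cut at about 48% in these data, passing the limit was not always enough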;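 also: 100% = mean luminescence of untreated wells and 0% = no signal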). The note with it: H69AR lung tumor cells viability, ATP luminescence, 72 h; at 10 µM; stronger effect = lower value.
Assay [6] can be described thus: reversal of MRP1-mediated doxorubicin resistance, pilot screen, H69AR cells, doxorubicin co-treatment (AID 601;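 active = viability loss from added drug above about 55%, and viability with drug at most 40%, in both replicates, limit read from the data, passing the limit was not always enough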). The note with it: CellTiter-Glo, 72 h, at 10 µM; for differential viability (reversal): stronger effect = higher value. A general note: In ATP-based viability assays light output follows the ATP content of the culture.
A short description of assay [7]: 384-well plate pilot, post-Golgi transport modulator project, inhibition of yeast transport mutant growth (AID 636; in the data active = inhibition above about 31%). The note with it: absorbance 615 nm, about 18 h, stronger effect = higher value.
Assay [8] is described as follows: growth suppression of yeast trafficking mutant, preliminary HTS, modulators of trafficking downstream of Golgi apparatus project, 1536-format plate, OD 615 nm (AID 637; in the data active = inhibition above about 30%). The note with it: yeast transport mutant growth, absorbance 615 nm, 18 h; stronger effect = higher value.
Assay [9] is described as follows: OD615 S. cerevisiae growth inhibition, permissive medium, pilot counter-assay, permissive growth control for S. cerevisiae lifespan shortening project (AID 705;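 active = growth inhibition above 25% in both replicates, a cutoff set 3 SD above the mean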). The note with it: OD615, 24 h, at 10 µM, stronger effect = higher value.
Assay [10] is described as follows: Restrictive medium S. cerevisiae growth inhibition, OD615, pilot screen of yeast lifespan reduction project, restrictive growth control (AID 706;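 active = growth inhibition above a set limit, 3 SD over mean compound inhibition, in both replicates, cut at about 43% in these data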;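 also: modified DeaD lifespan yeast strain shifted to restrictive glucose medium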). The note with it: OD615, 48 h, at 10 µM, stronger effect = higher value.
Assay [11] can be described thus: viability gain of MRP-1-high H69AR cells under doxorubicin, pilot screen, MRP-1 activator project, CellTiter-Glo, duplicate (AID 807;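 active = viability increase at or above a cutoff of the median across tested compounds plus 3 SD, cut at about 8.5% in these data, passing the limit was not always enough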;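 also: compound pretreatment 18-22 h then 72 h combined with doxorubicin; 0% = doxorubicin alone and 100% = vehicle without doxorubicin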). The note with it: H69AR viability with doxorubicin, CellTiter-Glo luminescence; at 10 µM; stronger effect = higher value.
Assay [12] can be described thus: growth suppression of beta-catenin knockout HCT116, pilot screen, human colon tumor cells (AID 823;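 active = cell viability at or below a set limit in both duplicate runs, the limit being the all-compound median minus 4 SD, cut at about 23% in these data, passing the limit was not always enough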;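 also: 0% = wells killed by 20 µM Hyamine and 100% = untreated DMSO cell wells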). The note with it: CellTiter-Glo, 60 h, at 10 µM, stronger effect = lower value.
Assay [13] can be described thus: growth suppression of PTEN-deleted HCT116, pilot screen, cell-based, HCT116 clonal line, CellTiter-Glo (AID 824;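 active = viability at or below 27.92% in each of two runs, the all-compound median minus 4 SD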;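 also: 0% = 20 µM Hyamine control and 100% = vehicle cell control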). The note with it: 60 h, at 10 µM, stronger effect = lower value.
The nature of assay [14]: inhibitors of the yeast RAM network, pilot screen, dse1pr::URA3 reporter, 5-FOA selection (AID 869).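 Also: 0% = DMSO wells with no growth and 100% = 10 µM 1-NA-PP1 with full growth; RAM network block rescues cells from 5-FOA so hits raise OD615 growth.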 The note with it: S. cerevisiae dse1pr::URA3 5-FOA growth, OD615, 2 d; at 10 µM; stronger effect = higher value; strain carries analog-sensitive mutant Cbk1 kinase.
Assay [15] in a line: RAM signaling pathway blockade in yeast – S. cerevisiae, Pdr1DBD-CYC8 efflux-inhibited sensitized strain, primary screen (AID 1298;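 active = RAM network inhibition above 8.4% in each of two replicates, 3 SD over the compound average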;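 also: 0% = DMSO untreated cells without growth and 100% = 10 µM 1-NA-PP1 full growth; higher means more yeast growth rescued from 5-FOA killing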). The note with it: S. cerevisiae cbk1-as DSE1-URA3 strain, 5-FOA growth OD615, 2 d; at 50 µM; stronger effect = higher value.
The mark [16] stands for this setting: H69AR cells + 2 uM doxorubicin, measured here: viability with 2 uM doxorubicin, stronger effect = lower value.
[17] abbreviates: H69AR cells, compound alone cytotoxicity.

Inconclusive results are not listed. The source made the active and inactive calls.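 The calls were made as follows, unless noted: active = inhibition over a set limit, the all-compound mean plus 3 SD, in both replicate runs; inconclusive = over that limit in just one replicate run; inactive = at or under that limit in both runs.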

Sequence of Receptor tyrosine-protein kinase erbB-2 (Homo sapiens) (P04626 whole entry, looked up): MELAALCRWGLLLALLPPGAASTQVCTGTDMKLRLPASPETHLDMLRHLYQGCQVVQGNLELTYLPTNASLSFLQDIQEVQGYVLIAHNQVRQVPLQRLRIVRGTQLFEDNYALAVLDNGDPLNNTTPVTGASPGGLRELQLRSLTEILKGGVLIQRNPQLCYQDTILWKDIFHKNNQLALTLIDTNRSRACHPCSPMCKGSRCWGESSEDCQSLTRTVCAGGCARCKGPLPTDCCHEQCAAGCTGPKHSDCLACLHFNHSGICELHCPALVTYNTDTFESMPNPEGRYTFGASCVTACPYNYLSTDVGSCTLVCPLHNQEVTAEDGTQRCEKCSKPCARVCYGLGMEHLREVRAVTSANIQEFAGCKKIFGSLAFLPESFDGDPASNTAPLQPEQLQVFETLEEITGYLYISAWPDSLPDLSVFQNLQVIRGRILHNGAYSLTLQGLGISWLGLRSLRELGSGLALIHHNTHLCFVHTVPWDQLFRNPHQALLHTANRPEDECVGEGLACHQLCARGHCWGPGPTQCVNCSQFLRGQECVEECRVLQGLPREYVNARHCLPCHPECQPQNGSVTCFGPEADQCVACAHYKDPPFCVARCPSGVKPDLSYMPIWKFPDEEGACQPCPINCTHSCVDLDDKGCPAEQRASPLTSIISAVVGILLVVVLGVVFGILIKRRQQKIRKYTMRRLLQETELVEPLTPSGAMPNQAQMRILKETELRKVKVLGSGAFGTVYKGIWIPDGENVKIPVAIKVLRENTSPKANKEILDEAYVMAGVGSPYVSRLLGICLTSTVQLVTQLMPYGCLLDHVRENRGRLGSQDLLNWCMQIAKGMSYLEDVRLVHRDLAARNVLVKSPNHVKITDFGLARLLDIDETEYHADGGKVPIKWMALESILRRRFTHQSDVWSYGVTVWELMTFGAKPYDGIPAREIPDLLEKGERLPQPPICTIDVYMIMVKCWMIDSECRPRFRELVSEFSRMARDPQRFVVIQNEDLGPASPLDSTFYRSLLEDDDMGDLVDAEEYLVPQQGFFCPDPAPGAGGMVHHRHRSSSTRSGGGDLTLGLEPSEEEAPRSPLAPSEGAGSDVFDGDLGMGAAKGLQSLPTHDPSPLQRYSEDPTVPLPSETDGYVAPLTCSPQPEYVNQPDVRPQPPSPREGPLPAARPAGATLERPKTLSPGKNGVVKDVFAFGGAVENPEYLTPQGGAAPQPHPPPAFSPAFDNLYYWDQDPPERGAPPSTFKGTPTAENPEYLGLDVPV

Take `CCCc1cc(C(=O)Nc2sc3c(c2C#N)CCC3)no1`: the viability in [1] was 86.5%; in [3], 86.5% (inactive); in assay [4] it was 58% (inactive); in assay [5], 29.8% (active); in [6] (setting [16]), 55.6%; in [6] (setting [17]), 29.8%. Moreover, the values for the viability in [12] and in assay [13] were 92.2% (inactive) and 87.1% (inactive), respectively. Further, in assay [2], the Her2 level is 77.5% (inactive). Further, the differential viability (reversal) in assay [6] (H69AR cells + 2 uM doxorubicin) was -25.9% (inactive). For the same compound, the inhibition was -2.05% (inactive) in [7], -4.5% (inactive) in assay [8] and -0.06% (inactive) in assay [14]. Further, the growth inhibition in assay [9] is 4.12% (inactive); in assay [10] it was 0.215% (inactive). In addition, in [11], the viability increase is -2.05% (inactive). The RAM network inhibition in assay [15] is -1.49% (inactive).

Regarding `CCOC(=O)Cc1ccc(NS(=O)(=O)c2ccc(SC)cc2)cc1`, the viability is 89% in assay [1]; 89% (inactive) in assay [3]; 67.9% (inactive) in assay [4]; 86.7% (inactive) in assay [5]; 82.8% in assay [6] (setting [16]); 86.7% in assay [6] (setting [17]). The values for the viability in assay [12] and in assay [13] were 94.4% (inactive) and 88.1% (inactive), respectively. Besides, the Her2 level in assay [2] is 88% (inactive). Besides, the differential viability (reversal) in assay [6] (H69AR cells + 2 uM doxorubicin) is 3.83% (inactive). The inhibition in assay [7] was -5.54% (inactive); in [8], -5.08% (inactive); in assay [14] it was 0.825% (inactive). Moreover, the values for the growth inhibition in assay [9] and in [10] were 6.06% (inactive) and -1.98% (inactive), respectively. For the same compound, in assay [11], the viability increase is -4.85% (inactive). In addition, the RAM network inhibition in assay [15] is 2.83% (inactive).

In the case of `COc1ccc(OC)c(NC(=O)c2cn(C)c(=O)c3cc(OC)c(OC)cc23)c1`, the viability in assay [1] was 104%; in assay [3] it was 104% (inactive); in assay [4], 97.2% (inactive); in assay [5], 93.8% (inactive); in [6] (setting [16]), 88.1%; in assay [6] (setting [17]), 93.8%. Further, the results for the viability in [12] and in assay [13] were 99.6% (inactive) and 96.7% (inactive), respectively. For the same compound, the Her2 level in [2] was 104% (inactive). In addition, the differential viability (reversal) in assay [6] (H69AR cells + 2 uM doxorubicin) is 5.68% (inactive). Moreover, the inhibition in assay [7] was -0.41% (inactive); in assay [8] it was 28.7% (inactive); in assay [14] it was 0.435% (inactive). In addition, the values for the growth inhibition in [9] and in [10] were -17.3% (inactive) and -19.3% (inactive), respectively. Further, the viability increase in [11] is -4.55% (inactive). Besides, the RAM network inhibition in [15] is 3.89% (inactive).

Turning to `COc1ccccc1NC(=O)N1CCN(c2cccc(C(F)(F)F)c2)CC1`, the viability in assay [1] was 89%; in [3], 89% (inactive); in [4], 78.1% (inactive); in assay [5] it was 95.2% (inactive); in assay [6] (setting [16]), 78.2%; in assay [6] (setting [17]), 95.2%. Besides, the viability in [12] is 89.5% (inactive); in [13], 84.7% (inactive). For the same compound, the Her2 level in [2] was 98.5% (inactive). Further, the differential viability (reversal) in assay [6] (H69AR cells + 2 uM doxorubicin) was 16.9% (inactive). Also, the values for the inhibition in [7], in assay [8] and in assay [14] were -3.11% (inactive), -10.3% (inactive) and 0.115% (inactive), respectively. Besides, the figures for the growth inhibition in [9] and in [10] were -10.8% (inactive) and 3.75% (inactive), respectively. The viability increase in assay [11] is 2.13% (inactive). Moreover, in [15], the RAM network inhibition was 2.91% (inactive).

Regarding `Cc1cc(C)n(-c2ccc(N3CCOCC3)nn2)n1`, the viability in assay [1] is 108%; in assay [3] it was 108% (inactive); in assay [4] it was 98.1% (inactive); in [5], 89.5% (inactive); in assay [6] (setting [16]) it was 93.8%; in [6] (setting [17]) it was 89.5%. Also, the viability in assay [12] is 103% (inactive); in [13], 101% (inactive). In assay [2], the Her2 level was 99% (inactive). Also, the differential viability (reversal) in assay [6] (H69AR cells + 2 uM doxorubicin) was -4.32% (inactive). Further, the figures for the inhibition in assay [7], in [8] and in assay [14] were 0% (inactive), 0% (inactive) and 0.245% (inactive), respectively. Moreover, the growth inhibition is 1.14% (inactive) in assay [9] and 10.2% (inactive) in [10]. For the same compound, the viability increase in [11] was -0.17% (inactive). Further, the RAM network inhibition in assay [15] was -0.52% (inactive).
